Data on 94 molecules can be found in PubChem BioAssay AID624352 (Sanford-Burnham Center for Chemical Genomics, 2012).

The structures appear in SMILES notation. About 2,600 (0.72%) of roughly 360,000 compounds were called active. This is one part of a sample in which actives are shown more often than they occur.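 Rule for the calls: active = inhibition of the luminescence signal of 40% or more relative to plate controls, in a single-dose primary screen at 18.75 µM; inactive = the rest.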

This experiment can be described thus: HIF-2a reporter inhibitors, primary screen, luminescence, 786-0 RCC cells (AID 624352). The conditions noted are these: 786-0 RCC cells HIF-2a reporter, luciferase luminescence, overnight; at 18.8 µM; stronger effect = higher value.
The term inhibition denotes the change of the read-out against control, counted positive when it falls. As to `CC(C)Cn1c(N)c(C(=O)COC(=O)C2CCCN2C(=O)c2cccs2)c(=O)n(C)c1=O` (centres undefined), the inhibition is 4.33% (inactive).

Take `O=[N+]([O-])/C=C/c1ccc2c(ccn2Cc2ccccc2)c1`: the inhibition is 92.5% (active).

For `CC1(C)C2CCC13CS(=O)(=O)NC3C2` (centres undefined), the inhibition is 14.9% (inactive).

As for `N#Cc1ccc(OCC(=O)Nc2nc(-c3ccccn3)cs2)cc1`, the inhibition is 21.4% (inactive).

For `COC(=O)Cc1[nH]n(-c2nc3ccccc3s2)c(=O)c1C(C)=Nc1ccc(OC)cc1`, the inhibition is 80.1% (active).

As for `O=C(NC(=S)Nc1ccc(Cl)cc1Cl)C1CC1`, the inhibition is -294% (inactive).

For the molecule `Cc1ccnc(NC(=O)CCNS(=O)(=O)c2ccc(C)c(C)c2)c1`, the inhibition was -176% (inactive).

Turning to `O=C(COC(=O)c1cccc(Cl)c1)NC1CCCCCCC1`, the inhibition was 6.27% (inactive).

`COC(=O)c1cc(C(=O)NC(C)C2CC3CCC2C3)cc([N+](=O)[O-])c1` (centres undefined): the inhibition is 18.1% (inactive).

Take `CC(NCC(=O)Nc1ccccc1C(=O)NC1CC1)c1ccccc1Cl` (centres undefined): the inhibition is 3.17% (inactive).

As to `CCCn1c(C)cc(C(=O)COC(=O)c2c(C)nn(-c3ccccc3)c2C)c1C`, the inhibition is -28.6% (inactive).

On to `COc1ccc(CNC(=O)COC(=O)c2sccc2C)cc1OC`, for which the inhibition was -10.1% (inactive).

Regarding `Cc1ccsc1C(=O)OCC(=O)c1cc(C)n(CC2CCCO2)c1C` (centres undefined), the inhibition is 64.7% (active).

For `CCCCN(C(=O)CCNC(=O)NC12CC3CC(CC(C3)C1)C2)c1c(N)n(CCCC)c(=O)[nH]c1=O`, the inhibition was 4.48% (inactive).

With `Oc1c(CN2CCOCC2)ccc(CN2CCOCC2)c1O`, the inhibition is 9.75% (inactive).

Take `O=C1C(Cl)=C(Oc2ccccc2)C(=O)c2ccccc21`: the inhibition is 88.1% (active).

Consider `COc1ccc(C(CNC(=O)c2ccc(S(=O)(=O)Nc3ccccc3F)cc2)N(C)C)cc1` (centres undefined), for which the inhibition is 4.08% (inactive).

Consider `Nc1nc(Br)c2ccccc2c1-c1ccc(F)cc1`, for which the inhibition was 5.57% (inactive).

Turning to `Cn1c(=NC(=O)c2ccc3c(c2)OCCO3)sc2cc(S(C)(=O)=O)ccc21`, the inhibition was -28.1% (inactive).

For `O=C(O)c1ccc(N=NN2CCOCC2)cc1`, the inhibition is 10.1% (inactive).

As for `O=C(O)c1cccc(N=NN2CCCCCC2)c1`, the inhibition is 42.7% (active).

Consider `O=C(c1ccccc1)C(O)(CN1CCCCC1)c1ccccc1` (centres undefined), for which the inhibition was 13.3% (inactive).

As for `COc1ccc(CNc2c(CO)cnc3c2cnn3C)cc1`, the inhibition was 17.6% (inactive).

In the case of `CCN(CC)S(=O)(=O)c1ccc(NC(=O)c2cccnc2Cl)c(NC(=O)c2cccnc2Cl)c1`, the inhibition was 86.1% (active).

For the molecule `CCN(CC)S(=O)(=O)c1ccc(NC(=O)c2cnc(C)cn2)cc1`, the inhibition was 11% (inactive).

As to `Cc1ccc(CNC(=O)c2cccnc2Cl)cc1`, the inhibition was 2.18% (inactive).

Regarding `Fc1ccc2c(c1)C(c1cccnc1)=NNC(c1cccs1)=N2`, the inhibition is 0.189% (inactive).

For the molecule `O=C(Nc1ccc2c(c1)OCO2)C1CC1(Cl)Cl` (centres undefined), the inhibition is -154% (inactive).

For `Cc1nc(C(=O)N2CCCC(C(=O)c3ccc(Cl)cc3)C2)cs1` (centres undefined), the inhibition is 3.92% (inactive).

On to `CCOc1cc(/C=C(/C#N)c2ccc(Cl)cc2)cc(Cl)c1OCC(=O)O`, for which the inhibition was 91.8% (active).

Consider `Cc1c(NC(=O)C(C)OC(=O)c2cc3c4ccccc4n(C)c3s2)c(=O)n(-c2ccccc2)n1C` (centres undefined), for which the inhibition is 4.75% (inactive).

For `O=C(CCc1ccccc1)NNc1ccc(F)cc1`, the inhibition is 5.59% (inactive).

`COc1ccc(-c2onc3ccc(C(C)=O)cc23)cc1`: the inhibition was -105% (inactive).

In the case of `Cn1c(=O)c2sccc2n(Cc2ccc(Br)cc2)c1=O`, the inhibition is 13.3% (inactive).

As for `COC(=O)c1ccc(OC(=O)c2cnccn2)cc1`, the inhibition is 17.4% (inactive).

In the case of `O=C1C=CC(=O)N1c1ccc(N2CCCCC2)cc1`, the inhibition is 69.5% (active).

Consider `Cc1cccc(C)c1NC(=O)CNC(=O)c1c(C)nn(-c2ccccc2)c1C`, for which the inhibition is 0.612% (inactive).

For the molecule `CCN1CCN(CCNC(=O)c2ccc3c(c2)NC(=O)/C(=C\c2cccc(Cl)c2)S3)CC1`, the inhibition was 90.6% (active).

For the molecule `COc1ccccc1C(=O)Nc1nc2nc(-c3ccccc3)cc(=O)n2[nH]1`, the inhibition was 4.83% (inactive).

Turning to `COc1ccc(NC(=O)CN2C(=O)COc3ccc(S(=O)(=O)N4CCOCC4)cc32)cc1`, the inhibition was -0.73% (inactive).

With `Cc1cc(-c2n[nH]c(=S)n2/N=C/C(Br)=C/c2ccccc2)n[nH]1`, the inhibition is 87% (active).

On to `COC(=O)c1c(NC(=O)CCN2CCOCC2)sc2c1CCCC2`, for which the inhibition is 5.82% (inactive).

For the molecule `COCCn1c(SCC(=O)Nc2nc(C)cs2)nnc1C(C)C`, the inhibition is 9.65% (inactive).

Take `Cc1cc(C)n(C(=O)CCNC(=O)c2ccccc2Cl)n1`: the inhibition was 5.47% (inactive).

`CCCN1C2CCCC1CC(NC(=O)NC13CC4CC(CC(C4)C1)C3)C2` (centres undefined): the inhibition was 19.4% (inactive).

Take `COc1ccc2c(C)c(CCC(=O)NC3CC3)c(=O)oc2c1C`: the inhibition was -156% (inactive).

As for `CC(=O)N(CN1C(=O)C2C3C=CC(C3)C2C1=O)c1cccc(Cl)c1` (centres undefined), the inhibition is 9.8% (inactive).

On to `COc1ccc2c(c1OC)C(=O)OC2Nc1nc(-c2ccccc2)cs1` (centres undefined), for which the inhibition was 57.8% (active).

For `Cc1ccc(NNC(=O)c2cccs2)cc1Cl`, the inhibition was -22.8% (inactive).

Regarding `Cc1nn(-c2ccccc2)c(=O)c2noc(C)c12`, the inhibition is 3.29% (inactive).

For the molecule `O=C1C=C(c2ccc(Cl)cc2)C(=O)N1Nc1ccccc1`, the inhibition was 64.8% (active).

With `CC1Cc2ccccc2N1C1=CC(=O)CC(C)(C)C1` (centres undefined), the inhibition was 9.32% (inactive).

On to `O=C(COC(=O)CC1CC2CCC1C2)NC(=O)NC1CCCC1` (centres undefined), for which the inhibition was 11.3% (inactive).

As to `Cc1ccc(NC(=O)COC(=O)CN2CCCCCC2=O)c(C)c1`, the inhibition was 11.4% (inactive).

With `NS(=O)(=O)c1cc2c(cc1Cl)NC(C(Cl)Cl)NS2(=O)=O` (centres undefined), the inhibition is 2.3% (inactive).

As for `O=C(CN1CCN(c2ccccn2)CC1)NCc1cccs1`, the inhibition is 4.32% (inactive).

In the case of `CN(C)CCNC(=O)c1cccc(-c2cnc3c(NC=O)cc(-c4cccc(C(F)(F)F)c4)cn23)c1`, the inhibition was 79.2% (active).

In the case of `O=C(CN1C(=O)NC2(CCOc3ccccc32)C1=O)NCc1ccc(F)cc1` (centres undefined), the inhibition is 7.05% (inactive).

Regarding `O=C(CCCN1C(=O)/C(=C/c2ccccc2)SC1=S)Nc1ccc(O)cc1`, the inhibition was 46.2% (active).

Regarding `Cc1cccc(OCCC(=O)Nc2cc(S(=O)(=O)N3CCCCC3)ccc2N2CCOCC2)c1`, the inhibition was -42.8% (inactive).

For the molecule `Cc1coc2cc3oc(=O)c(CCC(=O)O)c(C)c3cc12`, the inhibition is 17% (inactive).

For the molecule `Cc1ccccc1C(=O)N1CCC(C(=O)Nc2ccc(S(=O)(=O)N(C)C(C)C)cc2)CC1`, the inhibition is 16.4% (inactive).

On to `COc1cc(/C=C(/NC(=O)c2ccc(Cl)cc2Cl)C(=O)O)cc(OC)c1OC`, for which the inhibition is 12.9% (inactive).

Regarding `Cc1ccc(NC(=O)CCCNC(=O)c2ccc(Cl)cc2)cc1S(=O)(=O)N1CCOCC1`, the inhibition is 5.62% (inactive).

Turning to `CCN(C(=O)COC(=O)c1c(NC(C)=O)sc(C)c1C)C1CCS(=O)(=O)C1` (centres undefined), the inhibition was 12.6% (inactive).

As to `CCc1ccc(-c2cc(C)no2)cc1S(=O)(=O)NCCc1ccc(S(N)(=O)=O)cc1`, the inhibition is 9.29% (inactive).

For the molecule `NS(=O)(=O)c1cccc(NC(=O)COC(=O)c2cc([N+](=O)[O-])ccc2N2CCCC2)c1`, the inhibition was 25.4% (inactive).

For the molecule `Cc1cccc(-n2ncc(Cl)c(Cl)c2=O)c1`, the inhibition was 84.5% (active).

Consider `COc1ccc(-c2nc3ccc(Br)cn3c2Cc2ccc(C)cc2)cc1OC`, for which the inhibition is -137% (inactive).

As to `COc1ccc(N2CCN(C(=O)COC(=O)c3cccc(S(=O)(=O)Nc4ccccc4OC)c3)CC2)cc1`, the inhibition is 12.6% (inactive).

Turning to `NC(N)=Nc1nc(-c2ccccc2)c2cc(Cl)ccc2n1`, the inhibition is 41.9% (active).

`CC(C)(C)CC(=O)Nc1nc(C(N)Cc2ccc(C(F)(F)F)cc2)cs1` (centres undefined): the inhibition is 11.1% (inactive).

Take `Cc1cc(C)c(SCCc2ccncc2)c(C)c1`: the inhibition was 10% (inactive).

For the molecule `COc1ccc(CN2CCNC(=O)C2CC(=O)N(C)Cc2ccccn2)cc1OC` (centres undefined), the inhibition was 9.28% (inactive).

On to `Cc1nnc(NC(=O)CSc2nccn2-c2cccc(C)c2C)s1`, for which the inhibition is 7.22% (inactive).

As to `CSC1=N/C(=C\C=C\c2cccs2)C(=O)S1`, the inhibition is -28.6% (inactive).

For the molecule `CC1CCc2c(c3ccccc3[nH]c2=O)O1` (centres undefined), the inhibition was 6.77% (inactive).

For the molecule `O=C(CN1C(=O)c2ccccc2S1(=O)=O)N1CCc2ccccc21`, the inhibition is 82.3% (active).

As to `CN(CCC(=O)Nc1cc(S(=O)(=O)N(C)C)ccc1Cl)CC(=O)Nc1ccc(F)cc1`, the inhibition was 11.6% (inactive).

As for `Cc1csc(NC(=O)CSc2ccc(-c3ccc(F)cc3)nn2)n1`, the inhibition is -4.55% (inactive).

As to `CCN(CC)c1ccc(NC(=O)CCc2nnc3ccc(N4CCCCC4)nn23)c(C)c1`, the inhibition is -2.16% (inactive).

For `CC1CCCCC1NC(=O)/C(C#N)=C/C=C/c1ccccc1[N+](=O)[O-]` (centres undefined), the inhibition was 79.7% (active).

As for `CCc1ccccc1NC(=O)/C(=C/c1ccccc1)c1ccccc1`, the inhibition is 2.55% (inactive).

`O=C1COc2ccc(C(=O)CSc3ccc(Br)cc3)cc2N1`: the inhibition was -19.3% (inactive).

For `Cc1cc(C)c(S(=O)(=O)N2CCOCC2)cc1C`, the inhibition is 16.4% (inactive).

For `COc1ccccc1-n1nnnc1S(=O)(=O)Cc1ccc(Cl)cc1`, the inhibition was 86% (active).

Take `CC(C)(C)C(=O)NC(NC(=S)Nc1ccc(S(N)(=O)=O)cc1)C(Cl)(Cl)Cl` (centres undefined): the inhibition was 5.45% (inactive).

`Cc1c(CCC(=O)O)c(=O)oc2c(C)c(OCc3ccccc3Cl)ccc12`: the inhibition is 44.6% (active).

For `O=C(OCN1C(=O)c2ccccc2C1=O)/C(=C\c1ccco1)NC(=O)c1ccccc1`, the inhibition is 1.64% (inactive).

As for `O=C1CN(C(=O)c2cc(F)cc(F)c2)c2ccccc2N1`, the inhibition was 11.9% (inactive).

For `OCCCNc1nccc(-c2cc(Nc3cccc(Cl)c3)ncn2)n1`, the inhibition was -18.5% (inactive).

`Cc1c(CCC(=O)N[C@@H](CC(C)C)C(=O)O)c(=O)oc2c(C)c3oc4c(c3cc12)CCCC4`: the inhibition was 31.2% (inactive).

With `Cc1ccc(CCCOC(=O)C[N+]2(C)CCCCC2)cc1`, the inhibition was 1.23% (inactive).

On to `CCOC(=O)CNc1nc(Cl)nc(Nc2ccc(OC)cc2OC)n1`, for which the inhibition was 12.9% (inactive).
